# Results from PubChem BioAssay (NCATS).
# Records with an inconclusive call do not appear. Unmarked numbers belong to inactive results. Activity calls are given as the source filed them. Calls come from the whole dose curve; as a rule, active = well fitted cell-killing curve with a large enough effect; inconclusive = small, poorly fitted or top-dose-only effect, or effect the other way; inactive = no such curve, though single readings can be large or run the other way.
# Experiment: Quantitative High-Throughput drug screen in 47 multiple myeloma cell lines against the NCATS MIPE library collection: AMO1_DSMZ cell viability assay (AID 1918927; note: nearly all actives have a fitted effect of over 30% in size)
# Details: AMO1 myeloma cells viability, CellTiter-Glo ATP luminescence, 48 h; series mostly up to 45.8 µM; viability, % of DMSO: at the top concentration
# From the text: PI: Beverly A. Mock Ph.D.
# Laboratory of Cancer Biology and Genetics,
# Center for Cancer Research, National Cancer Institute,
# National Institute of Health, Bethesda, Maryland
# Drug resistance and disease progression are common in multiple myeloma (MM) patients, underscoring the need for new therapeutic combinations. […] We hypothesized that effective combinations would reduce MYC expression and enhance p16 activity. […] These preclinical data identify potentially useful drug combinations for evaluation in drug-resistant MM and reveal potential mechanisms of combined drug sensitivity.
# Described herein is the primary MIPE qHTS used to cherrypick compounds. Validated compounds were then further tested for potential synergistic activiy.
# [1] Peat TJ, Gaikwad SM, Dubois W, Gyabaah-Kessie N, Zhang S, Gorjifard S, Phyo Z, Andres M, Hughitt VK, Simpson RM, Miller MA, Girvin AT, Taylor A, Williams D, D'Antonio N, Zhang Y, Rajagopalan A, Flietner E, Wilson K, Zhang X, Shinn P, Klumpp-Thomas C, McKnight C, Itkin Z, Chen L, Kazandijian D, Zhang J, Michalowski AM, Simmons JK, Keats J, Thomas CJ, Mock BA. Drug combinations identified by high-throughput screening promote cell cycle transition and upregulate Smad pathways in myeloma. Cancer Lett. 2023 Aug 1;568:216284. doi: 10.1016/j.canlet.2023.216284. Epub 2023 Jun 24. PMID: 37356470; PMCID: PMC10408729.
# SEQUENCE No. (e.g., 1, 2, 3, etc.); […] (e.g., Cells, Incubation, Reagent, etc.); VALUE and DESCRIPTION.
# 1; Cells; 5 uL; white, solid bottom 1536-well Greiner assay plate.
# 2; Compounds; 23 nL; Kalypsis pin tool (Wako USA) equipped with a 1536-well pin head to transfer to the assay plates.
# 3; Incubation; 48 hours; 37C incubation.
# 4; Reagent;5uL; CellTiter Glo (Promega).
# 5; Detector; 425V; Luminescence; Viewlux PerkinElmer.
# NOTES (numbers refer to Sequence numbers above)
# 1. The cell-based screening methods employed in this study were like those previously published. Briefly, the corresponding myeloma cell lines were screened in 1,536-well plates with 500 cells, 5-uL per well for inhibition of cell viability (assessed by measuring ATP levels with CellTiterGlo).
# 2. NCATS MIPE 4.0 library of approved and investigational drugs were added using the Kalypsis pin tool. Wells treated with DMSO only for 100% viability and media only wells for 0% viability were used as controls.
# 3. The assay plates were covered and incubated for 48 hours in a 37C, 5% CO2 incubator with controlled humidity.
# 4. After 48 hours, CellTilter-GloTM luminescent substrate mix (Promega) reagent was added to the assay plate and plates we incubated for 5 min at room temperature.
# 5. Signal was measured as median relative luminescence units on a ViewLux (PerkinElmer) multiplate reader.
# [1] Heske CM, Davis MI, Baumgart JT, Wilson K, Gormally MV, Chen L, Zhang X, Ceribelli M, Duveau DY, Guha R, Ferrer M, Arnaldez FI, Ji J, Tran HL, Zhang Y, Mendoza A, Helman LJ, Thomas CJ. Matrix Screen Identifies Synergistic Combination of PARP Inhibitors and Nicotinamide Phosphoribosyltransferase (NAMPT) Inhibitors in Ewing Sarcoma. Clin Cancer Res. 2017 Dec 1;23(23):7301-7311. doi: 10.1158/1078-0432.CCR-17-1121. Epub 2017 Sep 12. PMID: 28899971; PMCID: PMC6636827.
# Potency is the fitted concentration of half-maximal effect.
Structure (SMILES),Potency,"viability, % of DMSO"
O=C(O)C=Cc1ccc(Cn2ccnc2)cc1,0.372 µM (active),–
Cc1coc2c1C(=O)C(=O)c1c-2ccc2c(C)cccc12,–,112%
C=C(C)[C@@H]1CC[C@]2(C)CC[C@]3(C)[C@H](CC[C@@H]4[C@@]5(C)CC[C@H](O)C(C)(C)[C@H]5CC[C@]43C)[C@@H]12,–,102%
CCCCCCCCCCCCCCCC(=O)OC[C@@H](NC(=O)C(Cl)Cl)[C@H](O)c1ccc([N+](=O)[O-])cc1,–,115%
COc1cc(N2CCC(C(N)=O)CC2)ccc1Nc1nc(N)c(Cl)c(Nc2ccccc2S(=O)(=O)C(C)C)n1,5.26 µM (active),–
Cc1ccc2nc(NCCN)c3ncc(C)n3c2c1,8.33 µM (active),–
Nc1ncn([C@@H]2O[C@H](CO)[C@@H](O)[C@@H]2O)c(=O)n1,1.48 µM (active),–
C[N+](C)([O-])CCNc1ccc(NCC[N+](C)(C)[O-])c2c1C(=O)c1c(O)ccc(O)c1C2=O,–,98.1%
CC[C@H](CC[C@@H](C)[C@H]1CC[C@H]2[C@@H]3CC=C4C[C@@H](O)CC[C@]4(C)[C@@H]3CC[C@]12C)C(C)C,–,124%
CC(C)(C)[N+]([O-])=Cc1ccc(S(=O)(=O)O)cc1S(=O)(=O)O,–,126%
NC(=O)N1CCC(CC(=O)N2CCC([C@H]3c4ncc(Br)cc4CCc4cc(Cl)cc(Br)c43)CC2)CC1,7.43 µM (active),–
N#Cc1c(C2CCNCC2)cc(-c2c(O)cccc2OCC2CC2)nc1N,13.2 µM (active),–
NC1=N[C@H]2[C@H](CS[C@H]2CCCCC(=O)O)N1,–,115% [at 23.2 µM]
COC(=O)C1C2CC3c4[nH]c5cc(OC)ccc5c4CCN3CC2CC(OC(=O)c2cc(OC)c(OC)c(OC)c2)C1OC (stereo not given),20.9 µM (active),–
CCCCC(=O)O[C@]1(C(=O)CO)[C@@H](C)C[C@H]2[C@@H]3CCC4=CC(=O)C=C[C@]4(C)[C@@]3(F)[C@@H](O)C[C@@]21C,–,95.9%
C=C1C(=CC=C2CCC[C@]3(C)[C@@H]([C@H](C)CCCC(C)(C)O)CC[C@@H]23)C[C@@H](O)C[C@@H]1O,0.935 µM (active),–
CCCCCCCN(CC)CCCC(O)c1ccc(NS(C)(=O)=O)cc1 (stereo not given),23.5 µM (active),–
CC(O)(C#Cc1ccc2c(c1)N(c1nc(N)ncc1Cl)CC2)c1nccs1 (stereo not given),13.2 µM (active),–
C[C@H](CCC(=O)O)[C@H]1CC[C@H]2[C@@H]3[C@H](O)C[C@@H]4C[C@H](O)CC[C@]4(C)[C@@H]3CC[C@]12C,–,100%
CCc1c(O)cc(O)c(C(=O)c2ccc(OCCN3CCOCC3)c(OC)c2)c1CC(=O)N(CCOC)CCOC,–,109%

Structure (SMILES),Potency,"viability, % of DMSO"
N#Cc1cc(NC(=O)Nc2nnc(-c3ccncc3)s2)ccc1-c1cn[nH]c1,–,117%
Cc1cnn(C)c1C(=O)Nc1cc(Nc2ccc3c(C=Cc4ccccn4)n[nH]c3c2)ccc1F,9.35 µM (active),–
CC(C)c1cc(C(C)C)c(CC(=O)NS(=O)(=O)Oc2c(C(C)C)cccc2C(C)C)c(C(C)C)c1,4.69 µM (active),–
CC(=O)OC[C@@H]1O[C@@H](n2ccc(=O)[nH]c2=O)[C@H](OC(C)=O)[C@H]1OC(C)=O,–,122%
CCOC(=O)[C@H](CCc1ccccc1)N[C@@H](C)C(=O)N1[C@@H](C(=O)O)C[C@H]2CCC[C@@H]21,7.43 µM (active),–
c1ccc2c(Oc3nc(Nc4ccc(N5CCOCC5)cc4)c4ncn(C5CCCCC5)c4n3)cccc2c1,9.35 µM (active),–
CCN(CC)CCNC(=O)c1c(C)[nH]c(C=C2C(=O)Nc3ccc(F)cc32)c1C,3.4 µM (active),–
O=C(CCCCCCC(=O)Nc1cccnc1)NO,2.35 µM (active),–
Cn1cc(C=CC(=O)c2cccc(F)c2)cc1C=CC(=O)NO,18.7 µM (active),–
Nc1nc(=O)n([C@H]2CSC(CO)O2)cc1F (stereo not given in full),–,109%
c1coc(CNc2ncnc3nc[nH]c23)c1,–,104%
CCCNC(=O)[C@H]1O[C@H]1C(=O)N[C@H](C(=O)N1CCC[C@@H]1C(=O)OC)C(C)CC (stereo not given in full),4.69 µM (active),–
OCCNC1CCCc2c1[nH]c1ccc(-c3ccccc3)cc21 (stereo not given),16.6 µM (active),–
O=C(C=CC=Cc1ccc2c(c1)OCO2)N1CCCCC1,–,83.7%
CN(C)CCN1C(=O)c2cccc3cc(N)cc(c23)C1=O,4.18 µM (active),–
CC(C)c1cnn2c(NCc3ccccc3)cc(NCCCCCCN)nc12,23.5 µM (active),–
Cc1ncc(-c2ccnc(Nc3ccc(S(C)(=O)=O)cc3)n2)n1C(C)C,2.09 µM (active),–
COc1cc(OC)c(NC(=O)Nc2cc(C)on2)cc1Cl,–,112%
COc1cccc2c1C(=O)c1c(O)c3c(c(O)c1C2=O)C[C@@](O)(C(=O)CO)C[C@@H]3O[C@H]1C[C@H](N)[C@H](OC2CCCCO2)[C@H](C)O1 (stereo not given in full),–,111%
Cc1cc(O)c2c(c1)C(=O)c1cccc(O)c1C2=O,–,109%
